From PubChem
A selection: hits, their analogues and other compounds. The true share with any hit is near 3.9%.
PrPC TRFRET: inhibitors of human cell surface prion protein PrPC, primary screen, cell-based, TR-FRET; Major prion protein (Homo sapiens), P04156; TR-FRET read-out; inhibition, % at 13.8 µM; hit rate 0.43% among 370,000; AID 720596, 2013; in the data active means inhibition above about 24%; further: 0% = median of the test wells and 100% = reference compound wells
3CLpro inhibitor: SARS-CoV 3CLpro protease inhibitors, primary screen, biochemical, quenched FRET; hit rate 0.14% among 290,000; AID 1706, 2009; inhibition, % at 6 µM; recombinant SARS-CoV 3CLpro, quenched FRET peptide cleavage; in the data active means inhibition above about 12%
GDH-TPI counter-1: GDH-TPI coupling enzyme inhibitors, primary screen, artefact control for M. tuberculosis FBA inhibitor project, biochemical, absorbance, full deck. GDH-TPI coupled enzyme counterscreen, NADH absorbance. inhibition, % at 4.8 µM. hit rate 1.2% among 360,000. AID 588335, 2011; in the data active means inhibition above about 30%;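 further: 0% = DMSO wells and 100% = wells lacking the enzyme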
Mtb FBA inh: Mtb FBA enzyme inhibitors, primary screen, biochemical, fluorescence, strain H37Rv. Fructose-bisphosphate aldolase (Mycobacterium tuberculosis (strain ATCC 25618 / H37Rv)), …. hit rate 2.3% among 360,000. purified M. tuberculosis FBA, fluorescence read-out. inhibition, % at 1 µM;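 further: 0% = vehicle and 100% = reference inhibitor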
Target sequence (P9WQA3 whole entry, looked up): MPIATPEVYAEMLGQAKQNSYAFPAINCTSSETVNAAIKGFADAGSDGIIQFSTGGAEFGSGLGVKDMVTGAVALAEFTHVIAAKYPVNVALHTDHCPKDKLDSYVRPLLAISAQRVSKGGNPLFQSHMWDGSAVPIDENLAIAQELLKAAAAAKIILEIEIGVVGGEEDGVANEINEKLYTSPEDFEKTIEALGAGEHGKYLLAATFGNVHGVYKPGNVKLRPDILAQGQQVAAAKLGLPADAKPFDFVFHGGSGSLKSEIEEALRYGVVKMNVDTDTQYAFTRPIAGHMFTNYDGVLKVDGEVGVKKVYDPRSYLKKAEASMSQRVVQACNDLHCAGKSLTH
Vc quorum ag: inducers of Vibrio cholerae quorum light production without autoinducers, primary screen, BH1578 luxS cqsA deficient, single point | V. cholerae BH1578 lux reporter, luminescence, 6 h | activation, % at 18.7 µM | hit rate 0.16% among 350,000 | AID 588436, 2011; in the data active means activation mostly above about 9.7%, no sharp cut-off
Mtb FBA confirm: M. tuberculosis aldolase blockers, biochemical, fluorescence, strain H37Rv, confirmation; shares compounds with Mtb FBA inh; purified M. tuberculosis FBA, fluorescence read-out; inhibition, % at 1 µM; hit rate 78% among 5,600;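 further: 0% = vehicle wells and 100% = reference inhibitor wells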
GDH-TPI counter-2: GDH-TPI coupling enzyme inhibitors, artefact control for M. tuberculosis FBA inhibitor project, biochemical, fluorescence, high throughput. shares compounds with Mtb FBA inh. GDH-TPI coupled enzyme counterscreen. inhibition, % at 1 µM. hit rate 81% among 5,600; in the data active means inhibition above about 10%
An asterisk follows results filed as active; i = inactive; x = no result given; + = active, no number. Unless noted, no stated cut-off is given here; in the data, active means inhibition above about 27%; inactive means the rest.

SMILES	PrPC TRFRET	3CLpro inhibitor	GDH-TPI counter-1	Mtb FBA inh	Vc quorum ag	Mtb FBA confirm	GDH-TPI counter-2
CCOC(=O)C[C@@H]1OC[C@H](Cc2ccccc2)N1S(=O)(=O)c1ccc(C)cc1	1	x	x	x	x	x	x
Cc1ccc2nc(NCCCO)nc(-c3ccccc3)c2c1	-14	2	5	31*	i	+	+
Cc1ccc(S(=O)(=O)Nc2ccc3cc([N+](=O)[O-])ccc3c2[N+](=O)[O-])cc1	-1	x	4	-6	i	x	x
CCC(C)(C)NC(=O)c1ccc(Sc2nncn2C)c([N+](=O)[O-])c1	-27	3	16	3	i	x	x
COc1cc(C(O)c2nc(-c3ccc(F)cc3OC)cs2)ccc1F (stereo unspecified)	-1	x	-1	-3	i	x	x
COc1ccc(CC(=O)Nc2ccc(-c3cn4ccccc4n3)cc2)cc1OC	11	0	16	71*	0	-6	-6
CC(=O)Nc1cc(-c2ccc(C(=O)N3CCOCC3)cc2)cn2c(-c3ccc(S(C)(=O)=O)cc3)cnc12	-27	x	11	28*	-1	+	+
CCOC(CCNC(=O)c1cc(-c2cccs2)nc2ccccc12)OCC	-9	-6	20	95*	-1	+	+
CC1=CC(c2ccccc2)n2nc(NC(=O)CCC(=O)O)nc2N1 (stereo unspecified)	5	4	28	81*	0	-4	-5
CNC(=O)/C(C#N)=C/c1c(N2CCN(C)CC2)nc2c(C)cccn2c1=O	4	1	17	28*	-1	62*	59*
CCCN1CCN(CC(=O)Nc2nncs2)CC1	6	-5	-1	1	i	x	x
O=C(c1ccccc1)n1ccc2ccc(-c3ccc4ccn(Cc5ccccc5)c4c3)cc21	2	x	x	x	x	x	x
CCCCNC(=O)COC(=O)c1cc2c(C)nn(-c3ccccc3)c2s1	3	-3	14	29*	0	+	178*
CC(C)CC(=O)Nc1cccc(-c2nc3ncccc3o2)c1	0	-4	-4	32*	0	0	-3
COC(=O)c1cc2c(ccn2-c2ccc(F)cc2)n1CC(=O)N1CCN(C(=O)c2ccco2)CC1	-17	1	12	29*	-10	+	197*
CCn1c(-c2cc(-c3ccc(OC(C)C)cc3)nc3ccccc23)n[nH]c1=S	x	4	16	83*	0	-1	0
CCc1ccc(NC(=S)N(CCN2CCOCC2)Cc2ccccc2F)cc1	8	3	-9	-4	0	x	x
CC1=CC(=O)Nc2ncccc2O1	8	x	19	61*	i	84*	76*
COC(=O)c1cnn2c(C)c(Cc3cccc(F)c3)c(C)nc12	-4	4	8	43*	0	7	1
FC(F)(F)c1nnc2c(Sc3ccc(Cl)cc3)nc3ccccc3n12	0	-2	18	2	-1	x	x
COc1ccc(-c2nn(C)c3sc(C(=O)NCc4ccco4)cc23)cc1OC	10	1	9	-1	-8	x	x
COC(=O)c1ccccc1C(=O)N1CCC(CCC(=O)NC2CC2)CC1	-1	-2	5	-2	i	x	x
Cc1cc(C)nc(SCc2nc3nc(C)cc(C)n3c2Br)n1	0	0	-4	30*	i	36*	22*
COc1cc2cc(C(=O)O)n(C)c2c(OC)c1OC	-2	1	10	59*	i	68*	61*
COc1ccc2oc(=O)c(C(=O)N3CCN(C(=O)c4ccccc4)CC3)cc2c1	4	-2	1	27*	0	119*	92*
SMILES	PrPC TRFRET	3CLpro inhibitor	GDH-TPI counter-1	Mtb FBA inh	Vc quorum ag	Mtb FBA confirm	GDH-TPI counter-2
COc1cc2nc(N3CCN(C(=O)C4COc5ccccc5O4)CC3)nc(N)c2cc1OC (stereo unspecified)	-6	0	18	85*	i	148*	110*
CCC(=O)NCCNc1nc2cc(C)c(C)cc2cc1C#N	-1	4	4	53*	-4	6	-2
CC(=O)Nc1cc(-c2ccc(F)cc2)cn2c(-c3ccc(S(C)(=O)=O)cc3)cnc12	-8	x	15	57*	-4	89*	69*
COc1ccc(-c2ccc(CCC(=O)O)n2C(C)C)cc1	12	-5	13	32*	i	163*	114*
CC1(C)Oc2ccc3ccc(=O)oc3c2C[C@H]1O	2	x	16	88*	-1	149*	113*
CC1(C)Cc2c(C#N)c(N3CCN(C(=O)c4ccco4)CC3)nc(Cc3ccccc3)c2CO1	1	2	7	2	x	x	x
Cc1cccn2c(=O)c(C=Nc3ccccc3)c(NCCO)nc12	-20	2	22	39*	-2	7	-2
CC(C)C1N(C(=O)N2CCOCC2)CCN1S(=O)(=O)c1ccccc1 (stereo unspecified)	6	1	0	-1	i	x	x
Fc1ccc(-c2c[nH]c(=S)n2Cc2ccccc2)cc1	-3	10	-3	1	-2	x	x
COC(=O)c1cc2ccsc2n1Cc1ccccc1F	-1	4	6	0	i	x	x
Cc1cccn2c(=O)c3cc(C(N)=S)c(=N)n(CCCOC(C)C)c3nc12	-16	-3	16	63*	0	6	0
Cc1cc(=O)oc2c(C)c(OC(C)C(=O)NC(Cc3c[nH]c4ccc(O)cc34)C(=O)O)ccc12 (stereo unspecified)	1	5	17	11	-1	x	x
Cc1cccn2c(=O)c3cc(C(=O)NC4CCCC4)c(=N)n(Cc4ccc(F)cc4)c3nc12	-7	-3	0	60*	0	6	1
O=C1c2cccc3cccc(c23)C(=O)N1c1ccccn1	-50	-2	9	51*	i	-16	-16
CCOc1ccccc1C(=O)Oc1ccc2ccc(=O)oc2c1	-2	3	-9	66*	i	83*	81*
Cc1nc2ccccc2n1CCc1nc2c3ccccc3nc(SCC#N)n2n1	x	3	x	x	x	x	x
O=C(COc1ccc2c3c(c(=O)oc2c1)CCCC3)NC(Cc1ccc(Cl)cc1)C(=O)O (stereo unspecified)	-3	1	15	67*	-1	124*	100*
COCCNC(=O)C1(C)CCCN(Cc2ccc(-n3ccnc3)cc2)C1 (stereo unspecified)	3	x	12	2	i	x	x
CCc1nc2c(OCCn3cccc3)cccn2c1N(C)C(=O)c1ccco1	-1	x	0	1	3	x	x
